Source: PubChem BioAssay
MCF10A rereplic = A quantitative high throughput screen for small molecules that induce DNA re-replication in MCF 10a normal breast cells | MCF 10A DNA re-replication, Hoechst nuclear intensity, 48 h | Potency, µM (doses to about 46.1 µM), for inactives: top-dose activity, positive = re-replication, usual class: activators | hit rate 2.9% among 350,000 | AID 624296, 2012; further: % of control where 0% means no effect; nearly all actives have a fitted effect of over 50% in size
KB-V1 cytotox = qHTS assay for MDR1-selective chemotherapeutics: Primary screen using the drug-selected MDR subline cells KB-V1; Potency, µM (doses to about 46.1 µM), most hits filed as cytotoxic; AID 1347076, 2019; hit rate 3.4% among 400,000; KB-V1 MDR cells viability, CellTiter-Glo, 72 h; further: on the % scale 0 is the no-effect control and ±100 the full control effect; nearly all actives have a fitted effect of over 60% in size
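Compound-treated KB-V1 multidrug-resistant cells, 72 h, 37 degrees C; viability by CellTiter-Glo. Fitted qHTS curves give the values.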
HT1080NT lethal = qHTS for induction of synthetic lethality in tumor cells producing 2HG: qHTS for the HT-1080-NT fibrosarcoma cell line; HT-1080-NT fibrosarcoma viability, CellTiter-Glo ATP luminescence, 48 h; Potency, µM (highest dose often 46.1 µM), without a hit: at the highest dose activity, negative = less viability, actives largely listed as cytotoxic; hit rate 1.6% among 360,000; AID 686970, 2013;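 further: NT is the 2HG producing partner of a matched IDH1 knockdown line; 0% = DMSO-treated cells and -100% = media-only wells without cells; nearly all actives have a fitted effect of over 55% in size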
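Viability by CellTiter-Glo luminescence after 48 h compound exposure at 37C of HT-1080-NT cells (750/well, RPMI, 5% FBS). % activity scaled between DMSO wells and medium-only wells, then curve-fitted and categorized by curve class.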
SW480 rereplic = A quantitative high throughput screen for small molecules that induce DNA re-replication in SW480 colon adenocarcinoma cells. hit rate 1.8% among 340,000. Potency, µM (series often up to 46.1 µM), for the others: at the highest dose re-replication activation, most hits filed as activators. SW480 DNA re-replication, Hoechst DNA content imaging, 48 h. AID 624297, 2012; further: % of control where 0% means no effect; nearly all actives have a fitted effect of over 55% in size
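First, 250 cells per well were seeded. Next, compound or vehicle (23 nL) was pinned in, plates sat 48 hr at 37 C. Finally Hoechst was added for 40 min before fluorescence scanning.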
HT1080 IDH1KD tx = qHTS for induction of synthetic lethality in tumor cells producing 2HG: qHTS for the HT-1080-IDH1KD cell line; hit rate 2% among 360,000; HT-1080 IDH1 knockdown viability, ATP luminescence, 48 h; Potency, µM (titrated, usually from 46.1 µM), for inactives: at the highest dose activity, negative = toxicity, usual class: cytotoxic;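 further: 0% = DMSO wells and -100% = cell-free medium wells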
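Luminescent ATP read-out (CellTiter-Glo, 10 min at room temperature) after 48 h compound exposure at 37 °C gave viability of IDH1-knockdown HT-1080 cells. Activity was normalised to DMSO and cell-free wells, then fitted as concentration-response curves.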
KB-3-1 cytotox = qHTS assay for MDR1-selective chemotherapeutics: Primary screen using the parental adenocarcinoma cell KB-3-1; KB-3-1 viability, CellTiter-Glo ATP luminescence, 72 h; AID 1347075, 2019; hit rate 1.4% among 400,000; Potency, µM (top dose mostly 46.1 µM), usual class: cytotoxic; further: on the % scale 0 is the no-effect control and ±100 the full control effect; nearly all actives have a fitted effect of over 60% in size
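Cytotoxicity in the drug-sensitive parental line KB-3-1 was scored as loss of CellTiter-Glo luminescence following 72 h incubation with compound. Values come from curve fitting of normalized concentration-response data.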
* hit, by the source's call; i = inactive; ? = inconclusive; . = no result shown; ! = a repeat was not active. The list is not random: actives were taken first. Their share in the collection is about 8%. The call rests on the fitted dose curve; in most records, active means well fitted curve in the direction sought with a large enough effect; inconclusive means small, poorly fitted or top-dose-only effect, or another doubt; inactive means no such curve, though single readings can be large; an effect the other way counts as inactive or inconclusive. Potency means the concentration at half of the fitted maximal effect.

SMILES | MCF10A rereplic | KB-V1 cytotox | HT1080NT lethal | SW480 rereplic | HT1080 IDH1KD tx | KB-3-1 cytotox
O=C(c1cc(COc2ccc3ncccc3c2)on1)N1CCCC1 | 14% | ? | 21µM* | 3% | 15µM* | ?
c1cncc(-c2nc(N3CCCCCC3)c3ccccc3n2)c1 | 6% | 4.1µM* | -8% | -7% | -13% | i
CC(=O)c1c(C)oc2ccc(N(C(=O)Oc3ccccc3)S(=O)(=O)c3ccc(Br)cc3)cc12 | . | i | . | . | . | i
O=C1NC(Cc2c[nH]c3ccccc23)C(=O)N1Cc1ccc(CN2C(=O)NC(Cc3c[nH]c4ccccc34)C2=O)cc1 (centres undefined) | 21µM* | i | -10% | 27% | -13% | i
COc1ccc(-c2cc(C(F)F)n3ncc(C(=O)N4CCc5ccccc5C4)c3n2)cc1 | ? | ? | ? | 15µM* | -27% | i
O=S(=O)(NC1CC1)c1ccc(S(=O)(=O)N2CCN3CCCC3C2)cc1 (centres undefined) | -8% | i | -1% | 0% | 9% | i
COc1cc(OC)cc(C2=Cc3ccccc3C(CC(C)=O)N2c2ccc(-c3cncnc3)cc2)c1 (centres undefined) | . | ? | 19% | . | 3% | 23µM*
COc1cnc(-c2ccccn2)nc1Sc1ccc(F)cc1 | 2% | i | 21µM* | -37% | -25% | i
CCC1=NN(C(=O)CCc2ccccc2)C(O)(C(F)(F)F)C1 (centres undefined) | ? | i | -3% | 3% | ? | i
O=C(NCc1cccs1)C1CCCN(c2ncccn2)C1 (centres undefined) | 0% | ? | 0% | 1% | 0% | i
CCCCC(=O)Nc1cccc(NC(=O)CC)c1 | 0% | i | -1% | -8% | 0% | i
O=C(NN1C(=O)c2ccccc2NC1c1ccc([N+](=O)[O-])o1)c1ccc(Br)cc1 (centres undefined) | 9.2µM* | i | 4% | ? | -2% | i
Cc1cc2cc(C)c(NCCNC(=O)c3ccccc3)nc2cc1C | 2% | i | -19% | 12% | -14% | i
Cc1ccc(C)c(NC(=O)CCCn2nc(C)c3sc4ccccc4c3c2=O)c1 | . | ? | . | . | . | i
COc1ccc(OCC(=O)NC2CC(=O)N(c3ccc4c(c3)OCCO4)C2)cc1 (centres undefined) | . | i | . | . | . | i
O=C(Nc1ccn(Cc2ccc(Cl)cc2)n1)c1ccc2c(c1)OCO2 | -5% | i | -27% | -4% | -4% | i
Cc1ccc2nc(-c3ccc(NS(=O)(=O)c4c(C)n(C)c(=O)n(C)c4=O)cc3)sc2c1 | 7.3µM* | ? | -29% | 21µM* | -5% | i
O=C(O)/C=C/C(=O)c1ccc2c(c1)CCc1ccccc1-2 | 3.7µM* | ? | 18µM* | 4.1µM* | ? | 13µM*
CN(CCC#N)C(=O)COC(=O)c1c2c(nc3ccccc13)/C(=C/c1ccco1)CC2 | ? | ? | 12% | 12µM* | 14% | i
CCN1CCC(CNCc2cn(-c3ccc(OC)cc3)nc2-c2ccccc2Cl)C1 (centres undefined) | ? | i | 16µM* | ? | ? | ?
Cc1cccc(NC(=O)c2ccc(COc3ccc4ccccc4c3)o2)n1 | ? | i | -7% | -16% | -12% | i
O=C(Nc1cc2c(=O)n(-c3ccc(Oc4ccccc4)cc3)ccc2oc1=O)c1ccccc1 | 5.2µM* | i | 15% | ? | 4% | i
CC(C)c1nc(SCC(=O)N2CCCC2)c2ccccc2n1 | 6% | 21µM* | -7% | -1% | -29% | i
COc1cccc(-c2csc(-c3c(N)c(C(=O)c4ccccc4)n4ccccc34)n2)c1 | . | i | . | . | . | i
O=C(Nc1ccc([N+](=O)[O-])cc1Cl)c1ccccc1O | . | 16µM* | . | . | . | 2.9µM*!
SMILES | MCF10A rereplic | KB-V1 cytotox | HT1080NT lethal | SW480 rereplic | HT1080 IDH1KD tx | KB-3-1 cytotox
CCC(=O)N1CCCc2cc(S(=O)(=O)Nc3ccc(C)c(C)c3)ccc21 | . | ? | . | . | . | i
CCOc1ccc2cc(C(=O)NCc3ccccc3)c(=N)oc2c1 | ? | i | -14% | 1% | -26% | i
CCOc1ccc(Nc2nc(NCC3CCCO3)c3ccccc3n2)cc1 (centres undefined) | ? | ? | 18µM* | ? | ? | ?
COc1ccc(N2C(=O)CS(=O)(=O)C23C(=O)N(Cc2ccccc2F)c2ccccc23)cc1Cl (centres undefined) | . | i | . | . | . | i
Cc1nc(NCC2CCCO2)nc2c1C(=O)CC(C)C2 (centres undefined) | -1% | i | 7% | 4% | 11% | i
O=C1CN(C(=O)c2c(F)cccc2Cl)C(c2ccc(F)cc2)c2cc(Br)ccc2N1 (centres undefined) | . | i | . | . | . | i
O=C(COc1cccc2ccccc12)N1c2ccccc2CCc2ccccc21 | 8% | 16µM* | -26% | ? | ? | ?
CCOc1ccc2[nH]c3c(N4CCC5(CC4)OCCO5)ncnc3c2c1 | ? | ? | ? | ? | 23µM* | ?
Cc1nc(N)sc1-c1csc(Nc2ccccn2)n1 | 3% | i | -1% | -1% | -22% | i
